Test results reported in PubChem BioAssay AID2013 (Sanford-Burnham Center for Chemical Genomics, 2009).
In all, about 290,000 compounds went through this assay and about 370 (0.13%) were called active. For the sample, actives were picked, then their nearest neighbours and some compounds at random. Measured potencies and affinities stand elsewhere. A number with no mark means an inactive call.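 How the source made its calls: active means spots per cell inhibited over 60%, with over 100 cells counted and total cytoplasm intensity under 500,000; inconclusive means wells with under 100 cells, flagged as likely toxic; inactive means the rest.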

target: G-protein coupled receptor 55 (Homo sapiens) (UniProt Q9Y2T6); assay: inhibition of LPI-stimulated GPR55 beta-arrestin translocation – imaging, U2OS, beta-arrestin-GFP, LPI agonist, primary screen (AID 2013); conditions: LPI antagonism, at 10 µM, active compounds read high;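 further: U2OS cells stably carrying GPR55 and arrestin-GFP stimulated by 5 µM LPI near EC80; imaged beta-arrestin-GFP aggregate spots per cell after agonist stimulation; plate controls were LPI-stimulated DMSO wells for no effect and DMSO wells without LPI for full effect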
Sequence (Q9Y2T6 whole entry, looked up): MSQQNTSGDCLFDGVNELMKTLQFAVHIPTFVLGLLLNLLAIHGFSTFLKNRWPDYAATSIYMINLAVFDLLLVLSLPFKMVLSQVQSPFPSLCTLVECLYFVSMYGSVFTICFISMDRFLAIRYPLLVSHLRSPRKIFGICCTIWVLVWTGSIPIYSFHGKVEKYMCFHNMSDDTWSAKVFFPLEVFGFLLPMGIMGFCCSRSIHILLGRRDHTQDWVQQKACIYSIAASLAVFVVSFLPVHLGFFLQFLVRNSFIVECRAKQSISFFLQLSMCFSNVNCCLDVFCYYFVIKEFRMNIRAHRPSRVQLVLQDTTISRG

Row | Compound | inhibition
1 | CCc1nnc(NS(=O)(=O)c2ccc(NC(=O)/C=C/c3ccc(F)cc3)cc2)s1 | 1.5%
2 | S=C(Nc1cccc(Cl)c1)Nc1ccccc1Oc1ccccc1 | 8.7%
3 | CCn1c(Cn2nnc(-c3ccccc3)n2)nnc1SCC(=O)Nc1ccccc1 | -10.2%
4 | CCOCCc1nn2c(=O)cc(CSCC(=O)Nc3ccc(OC)cc3)nc2s1 | 16.4%
5 | CC1=NN(c2cccc(C(=O)O)c2)C(=O)/C1=C\C=C\c1ccco1 | 10.3%
6 | COC(=O)C1=C(C)N(Cc2ccccc2)C(=O)/C1=C\c1ccco1 | 2.2%
7 | CCOC(=O)c1ccccc1NC(=S)N1CCCCC1 | 4.2%
8 | COc1ccc(C2CCCN2CC(O)COc2ccccc2C(C)C)cc1 (stereo not given) | 5.6%
9 | CCCCC1(CO)C(=O)N(c2ccccc2)N(c2ccccc2)C1=O | -5.2%
10 | O=C(NC1CCCC1)C(c1cccnc1)N(C(=O)c1ccco1)c1cccc(F)c1 (stereo not given) | -23.3%
11 | Cc1c(N/C(=N/S(=O)(=O)c2ccc(Cl)cc2)c2ccccc2)c(=O)n(-c2ccccc2)n1C | -4.8%
12 | N/C(Cc1cccs1)=N\OC(=O)COc1ccc(Cl)cc1Cl | -3.5%
13 | O=C(NC(=S)NCCC1=CCCCC1)c1ccc(Br)o1 | 4.9%
14 | C#CCOc1c(Br)cc(/C=N/O)cc1OCC | -2.8%
15 | Cc1csc(SCC(=O)Nc2sccc2C(N)=O)n1 | 2.4%
16 | CC(=O)NC(=S)Nc1cccc2ccc(C)nc12 | -6.6%
17 | O=C(Nc1cccc(F)c1)NC1CCN(Cc2ccccc2)CC1 | 6%
18 | O=C(O)c1cccc(N2C(=O)/C(=C/c3ccc([N+](=O)[O-])cc3)C=C2c2ccccc2)c1 | -16.1%
19 | CCOC(=O)N1CCN(C(=O)C2CCC(CNS(=O)(=O)c3ccccc3)CC2)CC1 (stereo not given) | 14.3%
20 | COc1cc(CNCCO)cc(Cl)c1OCc1ccc(Cl)cc1Cl | 83.3% (active)

Row | Compound | inhibition
21 | CCOC(=O)c1c(CN(C)C)n(-c2ccccc2)c2cc(Br)c(O)cc12 | 3.4%
22 | CC(C)Nc1nc(Cl)nc(NCCOc2ccccc2)n1 | 1.4%
23 | O=c1[nH]c(=S)[nH]c2sc3c(c12)CCCCCC3 | -0.5%
24 | Nc1ccc(N2CCCCC2)c(S(=O)(=O)Nc2ccc(Cl)cc2)c1 | 16.6%
25 | COC(=O)C1=C(C)N(CC2CC2)C(=NCc2cc(OC)c(OC)c(OC)c2)N[C@H]1c1ccccc1 | -3%
26 | Cc1ccc(OCC(O)Cn2c3ccccc3c3ccccc32)cc1 (stereo not given) | 6.3%
27 | Clc1cccc(-c2cc3nc4c(c(N5CCN(c6cnccn6)CC5)n3n2)CCCC4)c1 | -5.5%
28 | Cc1ccc(N/N=C(\C#N)C(=N)N2CCCCC2)cc1 | 2.6%
29 | COCCn1c(SCC(=O)NC2CCCC2)nnc1-c1ccncc1 | 1.6%
30 | CC(C)CCNC(=O)C1CC(=O)N(CCc2ccccc2)C1 (stereo not given) | 3.2%
31 | Cc1c(Br)cc(C(=O)NCCCN2CCOCC2)c(C)c1C | -19.3%
32 | COc1ccc(CCNC2=NCC(C)S2)cc1 (stereo not given) | 6.5%
33 | COc1ccc2c(c1)[nH]c1c(N3CCSCC3)ncnc12 | -7.3%
34 | COc1cc(OC)cc(C(=O)N2CCN(C(=O)c3cccs3)CC2)c1 | -11.9%
35 | Clc1ccc(-n2nnnc2-c2cnc(-c3ccncc3)nc2-c2cccs2)cc1 | 6.4%
36 | N#Cc1ccccc1NC(=O)CN1CCOCC1 | 9.8%
37 | O=C(NC12CC3CC(CC(C3)C1)C2)c1ccc(-c2cccc(Cl)c2)o1 | 2.9%
38 | CN(c1ccccc1)S(=O)(=O)c1ccc(NC(=O)C2CCCCC2C(=O)O)cc1 (stereo not given) | 45.5%
39 | CCOC(=O)C(C)(C)N(Cc1ccc(Cl)cc1)S(=O)(=O)c1ccc(Cl)c([N+](=O)[O-])c1 | 44.2%
40 | CC(=O)N(C1=C(O)c2ccccc2C(=O)C1=O)C1CCCCC1 | -3.7%

Row | Compound | inhibition
41 | COc1cccc2c1OCC(CN1CCN(Cc3ccccc3F)C(CCO)C1)=C2 (stereo not given) | 8.5%
42 | COC(CNC(=O)c1coc2nc3ccccc3nc12)OC | -2.8%
43 | CCCCCn1c(CNC(C)=O)nc2ccccc21 | 2.6%
44 | CC(c1nnc(SCC(=O)N2CC(=O)Nc3ccccc32)n1Cc1ccccc1)N(C)C (stereo not given) | -4.8%
45 | CCCc1nnc2n1N=C(c1ccc(-c3cc(Cl)ccc3Cl)o1)CS2 | -0.8%
46 | CS(=O)(=O)CCC(C(=O)OCC(=O)c1ccc(Cl)cc1)N1C(=O)c2ccccc2C1=O (stereo not given) | -0.1%
47 | COC(=O)c1cc(C#N)c(Oc2ccc(F)cc2)nc1C | 20.6%
48 | O=S(=O)(c1ccccc1)N1CCCc2ccccc21 | 0.9%
49 | Clc1ccccc1OCCn1ccnc1 | 1.9%
50 | O=C(NCc1ccccn1)c1ccc(Cl)c(S(=O)(=O)N2CCCCCC2)c1 | 21.3%
51 | CCN1CCN(CCNC(=O)c2ccc3c(c2)N(Cc2ccc(F)cc2)C(=O)/C(=C/c2ccccc2)S3)CC1 | 70.3% (active)
52 | O=C(NNc1c(Cl)cccc1Cl)c1ccno1 | 5%
53 | CC(=O)C1=C(C)NC(SCC(=O)c2ccc(C)cc2)=C(C#N)C1c1ccco1 (stereo not given) | 82.9% (active)
54 | CC(NC(=O)/C(C#N)=C/c1ccc([N+](=O)[O-])o1)c1ccccc1 (stereo not given) | 4.1%
55 | N#C/C(=C\c1ccc(N2CCOCC2)o1)C(=O)Nc1ccc(O)cc1 | -2.9%
56 | COc1ccc2[nH]cc(C=O)c2c1 | -7.9%
57 | C=CCN1C(=O)N/C(=C/c2ccc(C)o2)C1=O | 6.7%
58 | O=C(OCn1ncc(Br)c(Br)c1=O)c1c(F)cccc1F | -5.4%
59 | CCn1nc(C)c(/C=N/NC(=O)Cn2nnc(N)n2)c1C | -1.9%
60 | Cc1ccc(NC(=S)NNC(=O)c2c([N+](=O)[O-])c(C)nn2C)cc1 | -1.6%
